Compound activity: PubChem BioAssay, The Scripps Research Institute Molecular Screening Center
Rows were chosen to be rich in hits. Some 4.1% of all compounds tested hit in one or more screens of this group.
DAX1 inh-1 = inhibitors of DAX1 repression of SF-1 activated StAR promoter. HEK293T StAR-luciferase reporter, SF-1/DAX-1 repression relief. inhibition, % at 6.8 µM. 1.1% of 370,000 active. AID 652010;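 active means inhibition above the mean over all tested compounds plus 3 SD, cut at about 3.6% in these data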;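 further: 0% = DAX-1 cells with DMSO and 100% = cells lacking DAX-1 with DMSO; higher inhibition means more luminescence from relief of DAX-1 repression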
ssDAF-12 act = activators of S. stercoralis DAF-12 nuclear receptor; HEK293 ssDAF-12/GRIP1 lit1-tk-luc reporter, luminescence; % of 3 µM dafachronic acid response; activation, % at 6.8 µM; 1% of 370,000 active; AID 652126;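 active means activation above the mean over all tested compounds plus 3 SD, cut at about 0.9% in these data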;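 further: 0% = DMSO-only wells and 100% = 3 µM delta7-dafachronic acid wells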
hgDAF12 agonist = agonists of H. glycines DAF-12 nuclear receptor; HEK293 GAL4-hgDAF12 UAS-luciferase reporter, agonist luminescence; normalized to butyrate control; activation, % at 6.8 µM; 1.8% of 370,000 active;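 active means activation above a cutoff set at the mean of all screened compounds plus 3 SD, cut at about 10% in these data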;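 further: 0% = DMSO wells and 100% = sodium butyrate wells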
hcDAF-12 act = activators of H. contortus DAF-12 nuclear receptor | activation, % at 6.8 µM | HEK293 hcDAF-12 lit1-tk-luc reporter, luminescence; 0% DMSO, 100% Δ7-dafachronic acid | 1.4% of 370,000 active | AID 652067;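 active means activation above the mean of all tested compounds plus 3 SD, cut at about 5.5% in these data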;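 further: 100% = response to 3 µM Δ7-dafachronic acid high control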
DAX1 inh-2 = NR0B1 (DAX1) inhibition; P51843; HEK293 Gal4-DAX1 luciferase reporter, luminescence; inhibition, % at 6.75 µM; 0.99% of 340,000 active;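 active means inhibition above the mean over all tested compounds plus 3 SD, cut at about 4.2% in these data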;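 further: 0% = DAX1-transfected cells with DMSO and 100% = empty-vector control cells with DMSO; inhibition shows as a rise in luminescence from relieved DAX1 repression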
Target sequence (P51843 207-470 limits assumed): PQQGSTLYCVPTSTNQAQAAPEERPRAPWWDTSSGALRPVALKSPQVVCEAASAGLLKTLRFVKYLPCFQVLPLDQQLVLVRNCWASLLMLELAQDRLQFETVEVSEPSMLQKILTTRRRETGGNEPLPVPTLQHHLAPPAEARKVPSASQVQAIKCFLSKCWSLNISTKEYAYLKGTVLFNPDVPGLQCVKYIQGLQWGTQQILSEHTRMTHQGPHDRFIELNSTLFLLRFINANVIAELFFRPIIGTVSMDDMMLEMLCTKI
Numbers without * were called inactive; · = no result shown.

SMILES | DAX1 inh-1 | ssDAF-12 act | hgDAF12 agonist | hcDAF-12 act | DAX1 inh-2
CC(=O)c1cccc(NC(=O)COc2ccccc2)c1 | 1 | -1 | 5 | -2 | 1
Cc1cccc(NC(=O)C2CCCN(C(=O)Nc3ccc(F)cc3)C2)c1 (stereo unspecified) | 0 | -1 | -1 | -3 | 0
O=C(Nc1ccccc1)c1cccc(N2CCCC2=O)c1 | 0 | -1 | 12* | 2 | 0
Nc1c(C(=O)c2ccc(Br)s2)oc2ccccc12 | 0 | 0 | 4 | 3 | 0
O=C(O)c1ccccc1SC1CC(=O)N(c2ccccc2)C1=O (stereo unspecified) | 0 | -1 | 2 | 6.0* | 1
Cc1csc(CN(C)C(=O)C2CCC(=O)N(CCN(C)C)C2)n1 (stereo unspecified) | 1 | -1 | -2 | -1 | 1
CCNC(=O)N1CCN(c2ccc(N3CCN(C(=O)NCC)[C@@H](C)C3)c(C)c2)[C@H](C)C1 | 0 | -1 | 0 | -1 | ·
COc1cc(C)ccc1OC(C)C(=O)Nc1ccc(N2CCCCC2)cc1 (stereo unspecified) | -1 | -1 | -1 | 0 | 0
CC(C)Oc1cccc(C(=O)Nc2ccc(N3CCN(C)CC3)cc2)c1 | 0 | -1 | 4 | -1 | 0
Cc1ccc2nc(SCC(=O)c3ccc4c(c3)NC(=O)CO4)[nH]c2c1 | 1 | 0 | 11* | 5 | -1
COC(=O)c1c(C)nc2nonc2c1N | 0 | -1 | -4 | -1 | 3
O=C(O)c1ccc(/C=N/Nc2ccc(C(F)(F)F)cn2)cc1 | 4.2* | 3.4* | 19* | 6.0* | 1
CCc1ccc(/C=N/Nc2nn[nH]n2)cc1 | -1 | -1 | 6 | -1 | -1
CCOC(=O)/C=C(\C)N1N=C(c2ccccc2)CC1c1ccccc1 (stereo unspecified) | 2 | 0 | 10 | 6.7* | 3
COc1ccc2nc(-c3ccccn3)[nH]c2c1 | 2 | 0 | 12* | 5 | 2
CC(C)=CC(=O)Nc1ccccc1C(N)=O | 0 | -1 | 2 | -1 | 0
CCc1ccc(-n2cc(-c3ccc([N+](=O)[O-])cc3)[nH]c2=S)cc1 | 1 | -1 | 5 | 0 | 0
CN1CCC(N[C@@H](Cc2c[nH]c3ccccc23)C(=O)NCCCc2ccccc2)(C(=O)NCCc2c[nH]c3ccccc23)CC1 | · | -1 | 3 | 6.3* | ·
O=C(NCC(c1ccco1)N1CCOCC1)c1ccc([N+](=O)[O-])cc1 (stereo unspecified) | 0 | -1 | -2 | -1 | 0
Nc1ccc2c(c1)sc1ccccc12 | 2 | -1 | 11* | 3 | 1
Cn1c(C(=O)NC2CCCCC2)cc2sccc21 | 2 | 0 | 8 | 6.0* | 1
O=C(CNC(=O)c1ccc(Cl)cc1Cl)OCCOc1ccccc1 | 3.9* | -1 | -2 | -1 | 1
O=C(OC12CCCN(C1)/C(=C/c1cccc(Cl)c1)C2)c1ccccc1 (stereo unspecified) | 0 | -1 | 2 | 0 | ·
CC1CCc2nc(NC(=O)c3ccco3)sc2C1 (stereo unspecified) | -1 | -2 | -5 | 0 | -5
C=CCNC(=S)N/N=C/c1cccc([N+](=O)[O-])c1 | -1 | -1 | -1 | -2 | 0
SMILES | DAX1 inh-1 | ssDAF-12 act | hgDAF12 agonist | hcDAF-12 act | DAX1 inh-2
CCOC(=O)[C@]12CCCC=C1N(Cc1ccc(OC)cc1)C(=O)[C@@H]2CC(=O)N1CCN(C(=O)c2ccco2)CC1 | 1 | -1 | -3 | -3 | ·
Cc1cc(NC(=O)c2cccs2)no1 | 1 | -1 | 4 | -2 | 0
O=c1c2ccccc2[nH]n1[C@@H](Cc1ccccc1)Cn1cc(-c2ccc(-c3ccccc3)cc2)nn1 | 0 | -2 | 3 | -3 | ·
N#C/C(=C(/O)CSc1nnc(Cc2cccs2)n1C1CCCCC1)c1nc2ccccc2[nH]1 | 0 | 1 | -1 | 7.1* | 2
O=S(=O)(Nc1ccc(-n2cnnn2)cc1)c1cccs1 | 1 | 0 | -1 | 0 | 0
CNC(=O)C[C@H]1CC[C@H]2[C@@H](COc3ccc(NC(=O)Nc4ccccc4)cc3C(=O)N2C)O1 | 1 | -2 | -2 | -1 | ·
O=C(Nc1ccccc1C(F)(F)F)c1cc2ccccc2o1 | 3 | 0 | 13* | 4 | 5.2*
COC(=O)c1c(-c2cccnc2)csc1NC(=O)c1cc(C)on1 | 4.5* | 0 | 7 | 6.5* | 1
Cc1cc(C)cc(-n2ncc3c2CCCC3NC(=O)c2csnn2)c1 (stereo unspecified) | 4.5* | -1 | 4 | -4 | 1
FC(F)(F)c1ccc(NCCc2ccccc2)nc1 | 0 | -1 | 0 | -1 | 5.1*
CN(C)c1ccc(NC(=O)c2ccc3nsnc3c2)cc1 | 3 | 0 | 11* | 2 | 1
CCn1c2ccccc2c2cc(C=NNC(=O)c3ccoc3C)ccc21 | -2 | -1 | 11* | -1 | ·
CC(=O)N(C)c1ccc(NC(=O)c2ccco2)cc1 | 3.8* | 0 | 7 | 5 | 0
N=c1oc2ccccc2cc1C(=O)Nc1ccccc1 | 2 | 0 | 13* | 5.9* | 4
c1ccc(-c2noc(-c3ccc4ccccc4c3)n2)nc1 | · | · | · | · | -8
CCCCn1c(O)c(/C=C2\C=Nc3ccccc32)c(=O)[nH]c1=O | 0 | 0 | 4 | 6.0* | 1
O=C(NC(=S)Nc1ccccc1[N+](=O)[O-])c1ccccc1Cl | 1 | -1 | 7 | 0 | 0
CCOC(=O)C1(C)CCN1C(=O)c1ccc2c(c1)CCO2 (stereo unspecified) | 0 | -1 | -1 | 1 | ·
O=C(CCN1C(=O)/C(=C\c2ccccc2F)SC1=S)Nc1ccc(C(=O)O)c(O)c1 | 3.9* | -1 | 1 | 0 | 2
COc1ccc(C(=O)CC(=O)c2ccccc2O)cc1 | 2 | 0 | 11* | 5 | 2
CS(=O)(=O)c1ccc(C(=O)NCC2(N3CCCCC3)CCCCC2)cc1 | 3 | 0 | 1 | 0 | 2
CCN(CC)C(=O)c1ccc(/C=C/c2c[nH]c3ccccc23)[n+](C)c1 | 1 | 1.6* | 2 | 2 | 0
Cc1cc(C)n2nc(S(=O)(=O)N(C)Cc3ccccc3)nc2n1 | 0 | -2 | -1 | -1 | 2
O=C1c2cc3c(cc2CCC1c1ccc2c(c1)OCO2)OCO3 (stereo unspecified) | 0 | 0 | 8 | 1 | 1
COc1ccc2cc3c(N)c(C(=O)N4CCCC4)sc3nc2c1 | 0 | -1 | 4 | -1 | ·
CCC(C(=O)Nc1c(C)cccc1C)n1c(-c2ccc(=O)[nH]c2)nc2ccccc21 (stereo unspecified) | 1 | 1.5* | 1 | 5 | ·
CCC1CCCCN1C(=O)CSc1nnc(-c2ccc3c(c2)OCCO3)o1 (stereo unspecified) | 0 | -1 | -1 | -2 | 0
